From PubChem BioAssay (Tox21)
Where “and” joins values, the source holds several entries; their conditions need not be identical. Identical values can stand only once. Records with an inconclusive call do not appear. Where a structure was tested more than once in an assay, its records may differ in their call. Calls of active or inactive are those of the source. Calls follow the shape of the dose curve; as a rule, active = well fitted curve in the direction sought with a large enough effect in the repeat runs; inconclusive = weak or mixed curves; inactive = no such curve, though single readings can be large; an effect the other way counts as inactive or inconclusive.

Experiment: qHTS RealTime-Glo MT Cell Viability Assay in HepG2 cells - 0 hour (AID 1224889); also: nearly all actives have a fitted effect of over 50% in size
Conditions: RealTime-Glo luminescence; series mostly up to 76.8 µM; activity change, negative = cytotoxicity: at the top concentration
Procedure, shortened: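 HepG2 suspension premixed with RealTime-Glo reagents is plated at 600 cells per well and left 5 h at 37 C/5% CO2. Compounds in DMSO then go in, and bioluminescence reflecting viable cell number is recorded over 40 h.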
% is scaled to controls: 0 for no effect and ±100 for the full control effect; potency is read from the fitted curve at half-maximal effect.

Structure (SMILES)	activity change, negative = cytotoxicity	Potency
Cn1cc(C(=O)[C@@H]2CCc3nc[nH]c3C2)c2ccccc21	13.5% [at 35.3 µM] (inactive)	–
Cc1cc(C2CCCCC2)n(O)c(=O)c1	1.48% [at 35.3 µM] (inactive)	–
Cc1[nH]nc2c1N=C(c1ccccc1Cl)c1cc([N+](=O)[O-])ccc1N2	-3.86% (inactive)	–
CC1=C(C(=O)OC(C)C)C(c2cccc([N+](=O)[O-])c2)C(C(=O)OC2CN(C(c3ccccc3)c3ccccc3)C2)=C(N)N1 (centres undefined)	-2.41% [at 35.3 µM] (inactive)	–
OCCCCCCCCCCCCBr	17.9% (inactive)	–
Cc1ccc(-n2nc(C(C)(C)C)cc2NC(=O)Nc2ccc(OCCN3CCOCC3)c3ccccc23)cc1	-0.156% [at 35.3 µM] (inactive)	–
C/C(=C(/OCCOc1ccc(Cl)cc1)c1ccc(Cl)cc1Cl)n1ccnc1	0.139% [at 35.3 µM] (inactive)	–
OCCN(CCO)c1nc(N2CCCCC2)c2nc(N(CCO)CCO)nc(N3CCCCC3)c2n1	-11% [at 35.3 µM] (inactive)	–
Clc1ccccc1C(c1ccccc1)(c1ccccc1)n1ccnc1	5.8% [at 35.3 µM] (inactive)	–
[Cl][Au]([Cl])[Cl]	-21.1% (inactive)	–
Oc1c(Cl)cc(Cl)c2cccnc12	-2.19% [at 35.3 µM] (inactive)	–
O=C(NOCC1CC1)c1ccc(F)c(F)c1Nc1ccc(I)cc1Cl	-22.5% [at 35.3 µM] (inactive)	–
O=C(N/N=C/c1ccccc1O)c1ccncc1	7.05% [at 35.3 µM] (inactive)	–
ON=C1CCCC1	-1.71% (inactive)	–
Nc1ccccc1O	-1.27% (inactive)	–
[O-][n+]1ccccc1SSc1cccc[n+]1[O-]	-1.89% [at 15.8 µM] (inactive)	–
CCCCCCCCS(=O)C(C)Cc1ccc2c(c1)OCO2 (centres undefined)	0.226% (inactive)	–
NNc1nc(-c2ccccc2)cs1	-5.25% (inactive)	–
CC1=NC(C)OC1C (centres undefined)	-20.1% (inactive)	–
C/C=C(\C)C(=O)OCc1ccccc1	-6.19% (inactive)	–
COCCCC/C(=N\OCCN)c1ccc(C(F)(F)F)cc1	21.4% [at 35.3 µM] (inactive)	–
O=c1cccccc1O	5% (inactive)	–
CCCCCOc1ccccc1/C(=C\SC)n1ccnc1	-1.24% [at 35.3 µM] (inactive)	–
CCCC1O[C@@H]2C[C@H]3[C@@H]4CCC5=CC(=O)C=C[C@]5(C)[C@H]4[C@@H](O)C[C@]3(C)[C@]2(C(=O)CO)O1 (some centres undefined)	–	7.77 µM (active) and 7.76 µM (active)
O=C(Nc1cccc([N+](=O)[O-])c1)c1cc2ccccc2cc1O	-9.61% (inactive)	–

Experiment: A CellTox Green Cytotoxicity Assay to monitor cytotoxicity in HepG2 cells - 8 hour (AID 1224890); also: nearly all actives have a fitted effect of over 45% in size
Conditions: CellTox Green fluorescence; series mostly up to 76.8 µM; cytotoxicity increase: at the top concentration
Procedure, shortened: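 Real-time, homogeneous cytotoxicity readout: dead-cell DNA staining by CellTox Green in HepG2 monolayers, fluorescence measured at timed intervals up to 40 h of continuous compound exposure.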

Structure (SMILES)	cytotoxicity increase	Potency
Cn1cc(C(=O)[C@@H]2CCc3nc[nH]c3C2)c2ccccc21	-17% [at 35.3 µM] (inactive)	–
Cc1cc(C2CCCCC2)n(O)c(=O)c1	-7.98% [at 35.3 µM] (inactive)	–
Cc1[nH]nc2c1N=C(c1ccccc1Cl)c1cc([N+](=O)[O-])ccc1N2	-4.09% (inactive)	–
CCCCc1oc2ccc(NS(C)(=O)=O)cc2c1C(=O)c1ccc(OCCCN(CCCC)CCCC)cc1	–	23.9 µM (active)
OCCCCCCCCCCCCBr	18% (inactive)	–
Cc1ccc(-n2nc(C(C)(C)C)cc2NC(=O)Nc2ccc(OCCN3CCOCC3)c3ccccc23)cc1	-16.2% [at 35.3 µM] (inactive)	–
C/C(=C(/OCCOc1ccc(Cl)cc1)c1ccc(Cl)cc1Cl)n1ccnc1	0.558% [at 35.3 µM] (inactive)	–
NNc1nc(-c2ccc(N)cc2)cs1	-14.1% (inactive)	–
Nc1nc2ccccc2n1Cc1ccc(F)cc1	12.4% [at 35.3 µM] (inactive)	–
OCCN(CCO)c1nc(N2CCCCC2)c2nc(N(CCO)CCO)nc(N3CCCCC3)c2n1	–	23.9 µM (active)
CCCCCCCCn1sc(Cl)c(Cl)c1=O	–	17.4 µM (active)
Clc1ccccc1C(c1ccccc1)(c1ccccc1)n1ccnc1	–	49 µM (active) and inactive
Oc1c(Cl)cc(Cl)c2cccnc12	10% [at 35.3 µM] (inactive)	–
O=C(NOCC1CC1)c1ccc(F)c(F)c1Nc1ccc(I)cc1Cl	-11.2% [at 35.3 µM] (inactive)	–
O=C(N/N=C/c1ccccc1O)c1ccncc1	2.68% [at 35.3 µM] (inactive)	–
ON=C1CCCC1	-0.618% (inactive)	–
Nc1ccccc1O	-6.88% (inactive)	–

Structure (SMILES)	cytotoxicity increase	Potency
[O-][n+]1ccccc1SSc1cccc[n+]1[O-]	–	10.4 µM (active)
CCCCCCCCS(=O)C(C)Cc1ccc2c(c1)OCO2 (centres undefined)	7.69% (inactive)	–
NNc1nc(-c2ccccc2)cs1	-20.8% (inactive)	–
CCCCC(CC)CN=C(N)NC(N)=NCCCCCCN=C(N)NC(N)=NCC(CC)CCCC (centres undefined)	–	10.7 µM (active)
CCCCCCCCCCCC[N+](C)(C)CCCCCCCCCCCC	–	19.5 µM (active)
CC1=NC(C)OC1C (centres undefined)	-1.11% (inactive)	–
C/C=C(\C)C(=O)OCc1ccccc1	-0.0158% (inactive)	–
COCCCC/C(=N\OCCN)c1ccc(C(F)(F)F)cc1	14% [at 35.3 µM] (inactive)	–
CCCCCCCCNC(C)C(O)c1ccc(SC(C)C)cc1 (centres undefined)	–	21.3 µM (active)
[Cl][Bi]([Cl])([c]1ccccc1)([c]1ccccc1)[c]1ccccc1	–	15.4 µM (active)
OCCN1CCN(CC/C=C2/c3ccccc3Sc3ccc(C(F)(F)F)cc32)CC1	–	23.9 µM (active)
O=c1cccccc1O	9.47% (inactive)	–
CC(C)c1ccc2c(c1)CC[C@H]1[C@](C)(CN)CCC[C@]21C	–	43.6 µM (active)
CCCCCOc1ccccc1/C(=C\SC)n1ccnc1	-3.6% [at 35.3 µM] (inactive)	–
CCCC1O[C@@H]2C[C@H]3[C@@H]4CCC5=CC(=O)C=C[C@]5(C)[C@H]4[C@@H](O)C[C@]3(C)[C@]2(C(=O)CO)O1 (some centres undefined)	–	inactive
O=C(Nc1cccc([N+](=O)[O-])c1)c1cc2ccccc2cc1O	-18.9% (inactive)	–
Cc1cc(O)c2ccccc2c1O	–	21.3 µM (active)
